Screening data deposited in PubChem BioAssay by National Center for Advancing Translational Sciences (NCATS).
A selection: hits, their analogues and other compounds. The true share with any hit is near 19%.
TDP1 cell noCPT – qHTS for Inhibitors of human tyrosyl-DNA phosphodiesterase 1 (TDP1): qHTS in cells in absence of CPT. DT40 Tdp1-/- hTDP1 cells, no CPT, ATP luminescence, 48 h. Potency, µM (top dose mostly 46.2 µM), for the others: top-dose activity change, negative = growth inhibition, most hits filed as inhibitors. hit rate 15% among 420,000. AID 686978, 2013; note: potency is the fitted concentration of half-maximal effect; nearly all actives have a fitted effect of over 55% in size
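Seeded 400 DT40-hTDP1 cells/well (vehicle DMSO, no 20 nM CPT); pinned compounds; ≥48 hr at 37 °C; CellTiter-Glo luminescence as viability measure.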
IL-1B inflam inh – qHTS for Inhibitors of Inflammasome Signaling: IL-1-beta AlphaLISA Primary Screen. hit rate 4.7% among 360,000. activity change, % at 57.5 µM. THP-1 LPS/ATP IL-1B secretion, AlphaLISA, 16 h; stronger effect = lower value; in the data active = activity change below about -50%; inconclusive = mostly about -30% to -49%
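THP-1 cells pretreated 1 hr with compounds (up to 57.5 uM final), then stimulated with LPS (250 ng/mL final) plus ATP (1.25 mM final); secreted IL-1B measured by AlphaLISA after 16 hr, decreased signal indicating inhibition.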
HT1080NT lethal – qHTS for induction of synthetic lethality in tumor cells producing 2HG: qHTS for the HT-1080-NT fibrosarcoma cell line. HT-1080-NT fibrosarcoma viability, CellTiter-Glo ATP luminescence, 48 h. AID 686970, 2013. hit rate 1.6% among 360,000. Potency, µM (doses to about 46.1 µM), without a hit: at the highest dose activity, negative = less viability, most hits filed as cytotoxic;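 note: NT is the 2HG producing partner of a matched IDH1 knockdown line; potency is the fitted concentration of half-maximal effect; 0% = DMSO-treated cells and -100% = media-only wells without cells; nearly all actives have a fitted effect of over 55% in size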
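Compounds were tested in concentration-response format on HT-1080-NT cells for 48 hours at 37 degrees C. Cell viability came from CellTiter-Glo luminescence; curves were classified by r2, response magnitude and activity.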
ELG1 repair inh – qHTS screen for small molecules that inhibit ELG1-dependent DNA repair in human embryonic kidney (HEK293T) cells expressing luciferase-tagged ELG1; hit rate 2.3% among 330,000; Potency, µM (doses to about 46.1 µM), for the others: at the top dose activity change, negative = inhibition, usual class: inhibitors; HEK293T ELG1-luciferase reporter, luminescence, 16 h; DNA damage induced by 5-fluorouridine; note: potency is the fitted concentration of half-maximal effect; nearly all actives have a fitted effect of over 55% in size
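Quantitative HTS, concentration-response format. 2,000 cells/well co-treated with 5-fluorouridine and compound, 16 hr in 5% CO2 at 37 °C; ONE-Glo luminescence read after 30 min.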
HT1080 IDH1KD tx – qHTS for induction of synthetic lethality in tumor cells producing 2HG: qHTS for the HT-1080-IDH1KD cell line | HT-1080 IDH1 knockdown viability, ATP luminescence, 48 h | Potency, µM (titrated, usually from 46.1 µM), for inactives: at the top dose activity, negative = toxicity, usual class: cytotoxic | hit rate 2% among 360,000 | AID 686971, 2013;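 note: potency is the fitted concentration of half-maximal effect; 0% = DMSO wells and -100% = cell-free medium wells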
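Luminescent ATP read-out (CellTiter-Glo, 10 min at room temperature) after 48 h compound exposure at 37 °C gave viability of IDH1-knockdown HT-1080 cells. Activity was normalised to DMSO and cell-free wells, then fitted as concentration-response curves.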
TDP1 cell CPT – qHTS for Inhibitors of human tyrosyl-DNA phosphodiesterase 1 (TDP1): qHTS in cells in presence of CPT | chicken DT40 Tdp1-/-;hTDP1 cells + 20 nM CPT, ATP luminescence, 48 h | Potency, µM (doses to about 46.2 µM), for the others: at the highest dose activity change, negative = growth inhibition, hits mostly inhibitors | hit rate 12% among 420,000 | AID 686979, 2013; note: potency is the fitted concentration of half-maximal effect; nearly all actives have a fitted effect of over 55% in size
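Chicken DT40 Tdp1-/- cells complemented with human TDP1, 400 cells/well, exposed to compounds plus 20 nM camptothecin for at least 48 h at 37 C; viability read as ATP content by CellTiter-Glo luminescence.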
* = called active by the depositor; ? = inconclusive; / = no result shown; [ ] = dose if it differs, or a comment. Unless noted, calls come from the whole dose curve; as a rule, active = well fitted curve in the direction sought with a large enough effect; inconclusive = small, poorly fitted or top-dose-only effect, or another doubt; inactive = no such curve, though single readings can be large; an effect the other way counts as inactive or inconclusive. Unless noted, % is set by controls: 0 for no effect and ±100 for the full control effect.

SMILES	TDP1 cell noCPT	IL-1B inflam inh	HT1080NT lethal	ELG1 repair inh	HT1080 IDH1KD tx	TDP1 cell CPT
COc1ccc(C(=O)NCC(c2cccnc2)N2CCN(c3ccccc3)CC2)cc1 (stereo not drawn)	16.4µM*	/	/	/	/	?
COc1cc(-c2c(C#N)c(N)nc3c2CCCC3)ccc1O	16.4µM*	27.1	-2.5%	-40.3%	-9.0%	14.6µM*
O=C(Nc1cc(F)ccc1F)N1CCN(c2ccnc3cc(Cl)ccc23)CC1	5.17µM*	?	-8.2%	?	-3.5%	4.11µM*
CCC1CCCCN1CC(=O)c1c(C)[nH]c2cc(C)ccc12 (stereo not drawn)	-4.5%	44.8	-23.9%	-12.1%	-18.1%	4.6%
O=C(c1ccc(CS(=O)Cc2cccc(Cl)c2)o1)N1CCN(c2ccc(F)cc2)CC1 (stereo not drawn)	16.4µM*	-11.3	-1.0%	/	-2.1%	?
CCOc1ccc(NC(=O)CSc2nnc(CCNC(=O)c3ccc(OC)cc3)n2C)cc1	-4.9%	4.5	4.3%	?	-11.5%	-19.8%
COC(=O)CNC(c1ccccc1)c1cc(Br)ccc1NC(=O)CCN1CCOCC1 (stereo not drawn)	1.64µM*	-55.4*	-21.6%	6.1%	?	2.59µM*
CC(=O)Nc1cccc(-c2ccnc3c2CC(C(=O)NCC2CC2)O3)c1 (stereo not drawn)	?	36.4	-20.5%	/	?	?
O=CN1CCN(S(=O)(=O)c2ccc(S(=O)(=O)NC3CCCCC3)cc2)CC1	-7.8%	2.3	-10.6%	-0.3%	1.4%	0.5%
CCOc1ccc(/C=N/NC(=O)c2ccc(F)cc2)cc1CN1CC2CC(C1)c1cccc(=O)n1C2 (stereo not drawn)	?	-19.3	0.6%	?	-24.8%	?
COCCN(Cc1cccs1)S(=O)(=O)c1ccc(-c2ccc(=O)[nH]n2)s1	3.3%	11.7	15.7%	0.0%	2.2%	-25.0%
C/C(CC(=O)Nc1c(Cl)cccc1C(F)(F)F)=N\NC(=O)c1cnccn1	2.6%	-1.5	-12.9%	/	-0.7%	?
CC1CN(S(=O)(=O)c2cccc(C(=O)Nc3cc(Cl)ccc3N3CCOCC3)c2)CC(C)O1 (stereo not drawn)	14.6µM*	-22.0	-25.6%	-19.8%	-19.2%	?
Clc1ccc(CSc2ncnc3c2ncn3C2CCCCO2)cc1 (stereo not drawn)	16.4µM*	-25.6	-18.7%	/	-29.2%	?
Cc1ccc(-c2noc(CSc3nnc(Cc4ccccc4)n3-c3cccc(C)c3)n2)cc1	18.4µM*	?	0.5%[9.24 µM]	-13.7%	?	?
CN=C1S/C(=C\c2ccc(N3CCOCC3)cc2C)C(=O)N1C	?	18.9	17.2%	8.2µM*	21.7%	?
CC(=O)C1=C(c2ccc(C)c(C)c2)N(C(C)=O)n2c(nnc2-c2ccc(Cl)cc2)S1	4.61µM*	/	/	/	/	5.17µM*
Cc1ccc(C(=O)c2c(NC(=O)CSc3nnc(N)s3)sc3c2CCCC3)cc1	?	-71.5*	-6.7%	?	-11.8%	?
O=C(CCC(=O)Nc1ccccc1Cl)NNC(=O)C1CCCCC1	-4.8%	7.9	3.4%	?	10.7%	-4.6%
C=CCN(CC=C)C(=O)COn1nnc2ccc(S(=O)(=O)N3CCOCC3)cc21	-10.8%	9.1	-12.3%	1.5%	-14.0%	-9.3%
CN1CCN(S(=O)(=O)c2cccc(C(=O)Nc3cc(Cl)ccc3N3CCOCC3)c2)CC1	-29.2%	-19.5	-2.8%	1.4%	-9.3%	-10.8%
Cc1ccn2cc(-c3cccc(NC(=O)C(C)C)c3)nc2c1	29.1µM*	-0.1	16.7%	?	14.6%	14.6µM*
C[C@@H]1C[C@H]2[C@@H]3CCC4=CC(=O)C=C[C@]4(C)[C@@]3(F)[C@@H](O)C[C@]2(C)[C@@]1(O)C(=O)COC(=O)c1cccc(S(=O)(=O)O)c1	-14.9%	/	/	/	/	-2.2%
Cc1ccc(C)c(Nc2nc3ccccc3[nH]2)c1	-28.1%	-94.3*	-8.1%	/	-8.8%	-2.2%
CCCCC[C@H](C)N1C[C@@H](COCc2ccccc2)Oc2cc(N3CCC[C@H]3C(N)=O)ccc2S1(=O)=O	?	0.0	?	/	?	?
SMILES	TDP1 cell noCPT	IL-1B inflam inh	HT1080NT lethal	ELG1 repair inh	HT1080 IDH1KD tx	TDP1 cell CPT
CCOc1ccc(CN2C(=O)c3ccccc3Sc3ccc(C(=O)NCc4ccco4)cc32)cc1	-23.9%	/	/	/	/	-25.4%
Cc1ccc(-c2[nH]nc(N)c2N=Nc2ccccc2C)cc1	?	?	?	3.6%	18.4µM*	?
CC(=O)Nc1cccc(C(=O)/C=C/c2ccc(N(C)C)cc2)c1	?	?	3.0%	?	0.7%	3.0%
COc1ccc(CNC(=O)Nc2nc(C(N)Cc3ccc(Cl)cc3)cs2)cc1 (stereo not drawn)	18.4µM*	?	?	/	16.4µM*	23.1µM*
O=C(C[C@@H]1C/C=C\CC[C@@H](Cc2ccc(F)cc2)C(=O)OC[C@@H]2CCCN2C1=O)N[C@H](CO)Cc1ccccc1	18.4µM*	-6.7	-0.8%	?	-7.5%	16.4µM*
O=C(NNC(=O)OCc1ccccc1)OCc1ccccc1	-9.0%	-7.1	5.4%	/	-11.1%	-2.0%
FC(F)(F)c1ccc(N2CCOCC2)c(Nc2nc3ccccc3n3cnnc23)c1	?	-61.2*	?	?	?	?
CCn1c(-c2cccnc2)nc2cc(NC(=O)COC)cc(C(=O)N3CCc4ccccc4C3)c21	4.9%	/	/	/	/	0.3%[9.04 µM]
COc1ccc(N2CCN(C(CNC(=O)c3ccc(OC)c(OC)c3)c3cccnc3)CC2)cc1 (stereo not drawn)	?	/	/	/	/	-16.6%
O=C(c1ccc(COc2c(F)c(F)cc(F)c2F)o1)N1CCN(c2ccc(Cl)cc2)CC1	16.4µM*	-5.2	8.0%	?	?	13µM*
COc1ccc(CN2CC(=O)N(c3cccc(Cl)c3)C2=S)cc1OC	14.6µM*	-7.8	-6.4%	?	-17.6%	-77.0%
Cc1ccc(S(=O)(=O)NCc2ccccc2)cc1C(=O)NCC(C)(C)N1CCOCC1	?	10.0	3.1%	-8.6%	2.5%	?
Cc1ccc(CCNC(=O)NCc2noc3ccc(C)cc23)cc1	?	/	/	/	/	1.2%
CC(C)C[C@H]1CNC(=S)N1CC1CCN(CCCC2CCCC2)CC1	?	?	-0.2%	/	2.5%	?
Cc1cc(N2CCN(c3cccc(C(F)(F)F)c3)CC2)n2ncnc2n1	23.1µM*	-12.2	3.0%	-1.9%	7.6%	?
